Reference: publication PMC5540273 (PLoS ONE, 2017)

What was measured:
Details in all cases: concentration: 1 μM, replicates: in singlicate; n = 1
FLT3 = system: FLT3
FLT4 = system: FLT4
FRK = system: FRK
FYN = system: FYN
GAK = system: GAK
GCN2(Kin.Dom.2,S808G) = system: T1, GCN2(Kin.Dom.2,S808G)
T1 construct: gene EIF2AK4

GRK1 = system: GRK1
GRK2 = system: T2, GRK2
T2 construct: gene ADRBK1

GRK3 = system: T3, GRK3
T3 construct: gene ADRBK2

GRK4 = system: GRK4
GRK7 = system: GRK7
GSK3A = system: GSK3A
GSK3B = system: GSK3B
HASPIN = system: T4, HASPIN
T4 construct: gene GSG2

HCK = system: HCK
HIPK1 = system: HIPK1
HIPK2 = system: HIPK2
HIPK3 = system: HIPK3
HIPK4 = system: HIPK4
HPK1 = system: HPK1
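Also: KINOMEscan kinase panel screen.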

Row | Structure (SMILES) | %Inh (FLT3) [%] | %Inh (FLT4) [%] | %Inh (FRK) [%] | %Inh (FYN) [%] | %Inh (GAK) [%] | %Inh (GCN2(Kin.Dom.2,S808G)) [%] | %Inh (GRK1) [%] | %Inh (GRK2) [%] | %Inh (GRK3) [%] | %Inh (GRK4) [%] | %Inh (GRK7) [%] | %Inh (GSK3A) [%] | %Inh (GSK3B) [%] | %Inh (HASPIN) [%] | %Inh (HCK) [%] | %Inh (HIPK1) [%] | %Inh (HIPK2) [%] | %Inh (HIPK3) [%] | %Inh (HIPK4) [%] | %Inh (HPK1) [%]
1 | Nc1nc(-c2nccs2)c(-c2ccnc3ccccc23)s1 [GW693542] | 2 | 0 | 0 | 17 | 45 | 17 | 0 | 0 | 39 | 21 | 0 | 5 | 14 | 0 | 0 | 3 | 0 | 21 | 0 | 30
2 | CC(C)(C)c1ccc(C(=O)Nc2cn3cc(Cl)ccc3n2)cc1 | 70 | 0 | 12 | 99.3 | 0 | 36 | 10 | 0 | 0 | 0 | 0 | 3 | 0 | 0 | 1 | 0 | 0 | 0 | 0 | 4
3 | Cc1ccc(C(=O)Nc2ccc(Nc3ccnc4cc(-c5ccccn5)ccc34)cc2O)cc1.Cl [GW440146] | 0 | 0 | 48 | 41 | 7 | 12 | 0 | 0 | 24 | 0 | 0 | 7 | 4 | 30 | 72 | 8 | 0 | 4 | 0 | 34
4 | Cc1cccc(-c2nc(Nc3ccc4[nH]ncc4c3)c3ccccc3n2)n1 [GW857175] | 13 | 6 | 3 | 0 | 0 | 5 | 3 | 40 | 0 | 10 | 4 | 14 | 21 | 68 | 0 | 0 | 20 | 35 | 3 | 54
5 | O=C(O)COc1ncnc2cc(-c3ccc4[nH]ncc4c3)sc12 | 2 | 2 | 100 | 100 | 4 | 0 | 3 | 20 | 23 | 0 | 0 | 25 | 27 | 41 | 14 | 45 | 47 | 47 | 38 | 7
6 | Fc1cccc(COc2nnc(-c3ccc4c(c3)CCO4)o2)c1 | 4 | 0 | 0 | 0 | 2 | 5 | 0 | 0 | 23 | 0 | 8 | 0 | 9 | 44 | 0 | 25 | 23 | 0 | 3 | 0
7 | COc1cc2ncnc(Nc3ccc4nc(-c5ccccc5)[nH]c4c3)c2cc1OC.Cl [GW282450] | 0 | 0 | 0 | 34 | 68 | 0 | 0 | 0 | 14 | 11 | 0 | 0 | 22 | 0 | 0 | 6 | 0 | 32 | 35 | 1
8 | COc1ccc(Nc2nccc(NCCNC(=O)Nc3ccccc3F)n2)cc1 [GSK1379901] | 0 | 6 | 13 | 0 | 0 | 2 | 0 | 0 | 26 | 0 | 0 | 30 | 13 | 0 | 0 | 0 | 0 | 7 | 0 | 36
9 | Cc1cccc(-c2cc(Nc3ccncc3)c3ccccc3n2)n1 [GSK223675] | 0 | 0 | 0 | 40 | 0 | 0 | 0 | 0 | 0 | 0 | 0 | 17 | 12 | 0 | 0 | 0 | 0 | 5 | 0 | 12
10 | CC(C)(C)c1ccc(C(=O)Nc2cn3cc(-c4cccnc4)ccc3n2)cc1 | 65 | 16 | 23 | 0 | 18 | 21 | 41 | 0 | 0 | 0 | 24 | 16 | 5 | 0 | 44 | 52 | 27 | 25 | 15 | 11
11 | CC1=C(C(=O)Nc2cc3cn[nH]c3cc2F)C(c2ccc(C(F)(F)F)cc2)CC(=O)N1 (stereo not shown) [GSK429286] | 0 | 11 | 18 | 26 | 0 | 14 | 5 | 27 | 73 | 10 | 0 | 10 | 24 | 0 | 0 | 0 | 0 | 13 | 0 | 29
